The record followed here is PubChem BioAssay.

The nature of assay [1]: small molecules captured by biotinylated probe aFSTL3 – biochemical, small-molecule microarray, fluorescence 635/667, stem cell growth factor project, primary screen (AID 1064).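 Also: measures binding of the biotinylated anti-FSTL3 antibody to printed compounds.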 To be noted: higher = more signal.
A short description of assay [2]: binders from COS7 lysate, DM2A8 probe, primary screen, torsin A project, cell lysate, small-molecule microarray, fluorescence 635/667 (AID 1065). To be noted: higher = more signal, COS7 lysate expressing mutant human TOR1A.
The nature of assay [3]: small molecules captured by biotinylated probe aFGF2 – biochemical, small-molecule microarray, fluorescence 635/667, stem cell growth factor project, primary screen (AID 1067).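 Also: measures binding of biotinylated aFGF2 protein to printed compounds on slides; z-score merges feature fluorescence and signal-to-noise across triplicate slides.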 As to conditions: higher = more signal.
A short description of assay [4]: small molecules captured by biotinylated probe aFGF10 – biochemical, small-molecule microarray, fluorescence 635/667, stem cell growth factor project, primary screen (AID 1071).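 Also: score merges 667 nm spot intensity and signal to noise from triplicate slides.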 As to conditions: higher = more signal.
Assay [5] addresses Neurogenic locus notch homolog protein 2 (Homo sapiens) (UniProt Q04721). In words: small molecules binding Notch2 protein – biochemical, small-molecule microarray, 635 nm fluorescence, stem cell growth factors, primary screen (AID 1073). As to conditions: higher = more signal.
Assay [6] deals with Pro-neuregulin-1, membrane-bound isoform (Homo sapiens) (UniProt Q02297). The assay is described as follows: small molecules binding neuregulin-1 protein – biochemical, small-molecule microarray, fluorescence 635/667, psychiatric disease protein project, primary screen (AID 1075).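 Also: score combines 667 nm spot fluorescence with signal to noise.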 To be noted: NRG1 binding, 635 nm fluorescence, higher = more signal.
The subject of assay [7] is Neuregulin-1 EGF-like domain. The assay is described as follows: small molecules binding NRG1 EGF domain – biochemical, small-molecule microarray, 635 nm fluorescence, primary screen (AID 1081).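 Also: binding of the protein to compounds printed on small-molecule microarray slides.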 As to conditions: higher = more signal.
The nature of assay [8]: FRG1 expression reporter modulators in myotubes – cell-based, C2C12 myotubes, firefly/Renilla luciferase, luminescence, FRG1 inhibition for FSHD, primary screen (AID 1084). To be noted: FRG1 promoter luciferase, higher = more signal, called active from +8 up or from −8 down.
The nature of assay [9]: small molecules captured by biotinylated probe aFST – biochemical, small-molecule microarray, fluorescence 635/667, stem cell growth factor project, primary screen (AID 1086).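 Also: score merges 667 nm fluorescence with signal-to-noise of each printed compound spot.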 As to conditions: higher = more signal.
The nature of assay [10]: binders of probe aHhip on microarray, primary screen, stem cell growth factor project, biochemical, small-molecule microarray, fluorescence 635/667 (AID 1087).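 Also: score merges spot fluorescence at 667nm with spot signal to noise ratio.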 To be noted: higher = more signal.
For assay [11], the system named is PRMT1 (protein arginine N-methyltransferase 1). The assay is described as follows: small molecules binding arginine methyltransferase PRMT1 – biochemical, small-molecule microarray, 635 nm fluorescence, primary screen (AID 1088).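 Also: binding of Prmt1 protein to compounds spotted on small-molecule microarray slides.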 To be noted: higher = more signal.
Assay [12] in a line: growth effects on S. cerevisiae YJM789 – YJM789 clinical isolate, OD600, 24 h, basal, primary screen (AID 1089).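 Also: growth of clinical yeast isolate S. cerevisiae YJM 789 seeded 1000 cells per well; test concentration not given here.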 As to conditions: higher = more signal, called active from +8 up or from −8 down.
A short description of assay [13]: S. pombe growth modifiers, basal conditions – strain 972, OD600, 24 h, no modulator, primary screen (AID 1090).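 Also: basal condition with compound alone and no growth modifier present; test concentration not given here.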 To be noted: S. pombe 972 growth, higher = more signal, called active from +8 up or from −8 down.
A short description of assay [14]: budding yeast growth modifiers under rapamycin – strain BY4716, OD600, 96 h, primary screen (AID 1091). Also: test concentration not given here. To be noted: S. cerevisiae BY4716 + rapamycin, higher = more signal, called active from +8 up or from −8 down.
Assay [15] deals with Torsin-1A-interacting protein 2 (Homo sapiens) (UniProt Q8NFQ8). The assay is described as follows: small molecules binding lysate-expressed LULL1 – cell lysate, human LULL1 lysate, 635/667 nm fluorescence, primary screen (AID 1092).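 Also: probe is lysate of COS7 cells overexpressing human LULL1; score merges per-feature 667 nm fluorescence with signal-to-noise.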 To be noted: small-molecule microarray, hLULL1 lysate binding, 635 nm fluorescence; higher = more signal.
Assay [16] can be described thus: optical density change of DRC41 E. coli – strain DRC41, OD650, 24 h, E. coli filamentation project, primary screen (AID 1093).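 Also: MC1000 strain lacking acrAB efflux and sulA so SOS filamentation is blocked; test concentration not given here.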 To be noted: E. coli DRC41 growth, higher = more signal, called active from +8 up or from −8 down.
The nature of assay [17]: probe aLefty2 binding to arrayed compounds – biochemical, biotinylated probe, 635/667 nm fluorescence, primary screen (AID 1094).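 Also: score merges spot fluorescence near 667 nm with spot signal-to-noise ratio.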 To be noted: small-molecule microarray, higher = more signal.
In assay [18] the test system is Noggin (protein binding on small-molecule microarray). The assay is described as follows: small molecules binding Noggin protein – biochemical, 635/667 nm fluorescence, primary screen (AID 1095).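 Also: score merges 667 nm feature fluorescence with signal to noise over triplicate slides.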 To be noted: 635 nm fluorescence, higher = more signal.
For assay [19], the target named is Neurogenic locus notch homolog protein 3 (Homo sapiens) (UniProt Q9UM47). The assay is described as follows: small molecules binding NOTCH3 protein – biochemical, 635/667 nm fluorescence, primary screen (AID 1096). As to conditions: small-molecule microarray, 635 nm fluorescence, higher = more signal.
Assay [20] in a line: probe aEGFR binding to arrayed compounds – biochemical, biotinylated probe, 635/667 nm fluorescence, primary screen (AID 1097).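 Also: probe is a biotinylated anti-EGFR antibody binding compounds printed on slides; score combines fluorescence near 667 nm and signal to noise of each spot.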 To be noted: small-molecule microarray, higher = more signal.

Each structure is given as a SMILES string. Calls of active or inactive are those of the source.

Torsin-1A-interacting protein 2 (Homo sapiens), sequence (Q8NFQ8 whole entry, looked up): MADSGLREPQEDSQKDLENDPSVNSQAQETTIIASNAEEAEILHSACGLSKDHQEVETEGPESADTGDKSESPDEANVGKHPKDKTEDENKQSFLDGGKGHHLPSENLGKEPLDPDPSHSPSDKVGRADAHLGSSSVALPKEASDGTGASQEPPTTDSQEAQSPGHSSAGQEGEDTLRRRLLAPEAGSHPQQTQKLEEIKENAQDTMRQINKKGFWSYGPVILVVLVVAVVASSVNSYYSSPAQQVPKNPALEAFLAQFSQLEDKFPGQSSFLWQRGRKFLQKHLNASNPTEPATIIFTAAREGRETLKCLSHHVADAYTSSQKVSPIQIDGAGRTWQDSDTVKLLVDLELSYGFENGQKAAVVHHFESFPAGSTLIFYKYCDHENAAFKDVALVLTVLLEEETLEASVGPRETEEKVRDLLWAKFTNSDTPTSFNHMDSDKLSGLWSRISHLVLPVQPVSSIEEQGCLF
Pro-neuregulin-1, membrane-bound isoform (Homo sapiens), sequence (Q02297 whole entry, looked up, the tested form may be a part, canonical isoform): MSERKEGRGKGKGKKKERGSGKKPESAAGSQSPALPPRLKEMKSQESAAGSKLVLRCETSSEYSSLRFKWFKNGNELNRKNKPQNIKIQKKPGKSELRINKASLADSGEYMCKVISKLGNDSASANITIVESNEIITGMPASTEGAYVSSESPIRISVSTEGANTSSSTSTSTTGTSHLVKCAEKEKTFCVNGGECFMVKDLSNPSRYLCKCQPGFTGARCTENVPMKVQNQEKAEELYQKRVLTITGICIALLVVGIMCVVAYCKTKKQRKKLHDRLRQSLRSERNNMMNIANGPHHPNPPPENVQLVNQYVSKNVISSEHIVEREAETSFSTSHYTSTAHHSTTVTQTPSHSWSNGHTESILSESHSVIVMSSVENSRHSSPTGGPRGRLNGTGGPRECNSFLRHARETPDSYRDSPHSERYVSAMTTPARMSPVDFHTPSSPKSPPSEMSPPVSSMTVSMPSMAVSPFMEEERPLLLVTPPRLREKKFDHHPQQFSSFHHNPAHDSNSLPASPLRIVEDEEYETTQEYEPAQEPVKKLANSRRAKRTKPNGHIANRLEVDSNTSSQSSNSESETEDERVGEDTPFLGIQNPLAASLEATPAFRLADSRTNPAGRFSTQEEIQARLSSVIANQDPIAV
Neurogenic locus notch homolog protein 2 (Homo sapiens), sequence (Q04721 whole entry, looked up, canonical isoform): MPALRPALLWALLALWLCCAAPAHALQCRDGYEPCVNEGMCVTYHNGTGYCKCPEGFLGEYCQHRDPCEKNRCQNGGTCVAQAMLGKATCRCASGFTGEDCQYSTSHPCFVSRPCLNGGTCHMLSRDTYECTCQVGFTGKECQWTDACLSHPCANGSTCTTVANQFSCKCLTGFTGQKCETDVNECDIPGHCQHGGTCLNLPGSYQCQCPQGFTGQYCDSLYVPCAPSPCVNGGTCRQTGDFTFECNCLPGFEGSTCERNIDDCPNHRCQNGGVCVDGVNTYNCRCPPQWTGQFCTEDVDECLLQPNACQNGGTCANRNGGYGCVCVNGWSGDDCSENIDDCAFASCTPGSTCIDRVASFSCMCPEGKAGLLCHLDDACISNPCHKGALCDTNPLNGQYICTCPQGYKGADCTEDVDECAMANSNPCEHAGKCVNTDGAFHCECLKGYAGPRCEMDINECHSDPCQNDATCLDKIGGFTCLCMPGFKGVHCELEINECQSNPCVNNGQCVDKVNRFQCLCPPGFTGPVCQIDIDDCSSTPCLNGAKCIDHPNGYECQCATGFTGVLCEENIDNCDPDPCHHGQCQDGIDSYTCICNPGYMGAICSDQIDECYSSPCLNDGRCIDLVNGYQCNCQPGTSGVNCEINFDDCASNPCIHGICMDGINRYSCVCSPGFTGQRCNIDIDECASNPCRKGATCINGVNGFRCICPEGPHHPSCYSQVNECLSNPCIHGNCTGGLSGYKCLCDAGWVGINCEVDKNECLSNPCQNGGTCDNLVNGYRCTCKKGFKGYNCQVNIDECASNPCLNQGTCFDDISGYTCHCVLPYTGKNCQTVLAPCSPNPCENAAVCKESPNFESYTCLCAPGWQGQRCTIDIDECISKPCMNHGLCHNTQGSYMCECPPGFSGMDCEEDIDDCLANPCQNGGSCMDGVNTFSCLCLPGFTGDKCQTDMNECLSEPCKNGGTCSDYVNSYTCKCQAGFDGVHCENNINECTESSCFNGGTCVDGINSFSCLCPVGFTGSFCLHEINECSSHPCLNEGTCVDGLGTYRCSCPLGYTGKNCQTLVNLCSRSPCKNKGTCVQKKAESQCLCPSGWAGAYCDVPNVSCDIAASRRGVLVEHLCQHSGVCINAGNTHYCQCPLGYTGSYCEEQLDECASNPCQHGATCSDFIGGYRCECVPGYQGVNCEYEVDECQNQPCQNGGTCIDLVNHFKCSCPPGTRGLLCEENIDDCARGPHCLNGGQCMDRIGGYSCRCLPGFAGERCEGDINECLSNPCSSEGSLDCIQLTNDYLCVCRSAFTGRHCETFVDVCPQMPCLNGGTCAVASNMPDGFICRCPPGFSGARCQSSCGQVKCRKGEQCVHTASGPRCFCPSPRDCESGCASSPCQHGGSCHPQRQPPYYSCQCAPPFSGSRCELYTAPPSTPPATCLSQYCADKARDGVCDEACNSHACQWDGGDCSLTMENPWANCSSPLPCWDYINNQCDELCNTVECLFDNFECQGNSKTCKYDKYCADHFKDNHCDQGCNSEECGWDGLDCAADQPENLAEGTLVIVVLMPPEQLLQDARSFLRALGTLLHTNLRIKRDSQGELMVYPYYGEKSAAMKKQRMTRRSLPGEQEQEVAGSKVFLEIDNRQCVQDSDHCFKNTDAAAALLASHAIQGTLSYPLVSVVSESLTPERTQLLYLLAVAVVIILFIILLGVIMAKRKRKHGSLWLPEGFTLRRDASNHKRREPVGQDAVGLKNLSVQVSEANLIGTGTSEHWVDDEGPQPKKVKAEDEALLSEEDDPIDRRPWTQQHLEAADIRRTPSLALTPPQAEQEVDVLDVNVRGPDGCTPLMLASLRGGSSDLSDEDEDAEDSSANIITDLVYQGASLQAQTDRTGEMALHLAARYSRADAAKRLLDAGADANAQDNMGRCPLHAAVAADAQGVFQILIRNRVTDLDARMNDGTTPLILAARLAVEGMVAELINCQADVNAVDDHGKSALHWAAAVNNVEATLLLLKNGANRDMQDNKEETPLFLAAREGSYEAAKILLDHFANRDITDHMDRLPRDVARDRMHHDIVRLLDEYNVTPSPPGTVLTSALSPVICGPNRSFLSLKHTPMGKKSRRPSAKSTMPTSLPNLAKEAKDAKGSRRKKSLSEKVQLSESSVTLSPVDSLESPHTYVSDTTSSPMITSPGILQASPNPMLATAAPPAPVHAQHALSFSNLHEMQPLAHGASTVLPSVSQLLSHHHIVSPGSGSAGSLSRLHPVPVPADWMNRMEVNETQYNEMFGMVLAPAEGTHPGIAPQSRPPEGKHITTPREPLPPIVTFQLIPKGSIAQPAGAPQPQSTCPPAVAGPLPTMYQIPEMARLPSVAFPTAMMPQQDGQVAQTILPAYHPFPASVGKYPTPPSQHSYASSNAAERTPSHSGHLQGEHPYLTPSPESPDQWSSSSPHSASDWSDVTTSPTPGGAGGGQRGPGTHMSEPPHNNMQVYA

As for `C=CCC(OC(C)=O)[C@@H]1[C@@H](N(Cc2cc3ccccc3o2)C(=O)c2cccc3ccccc23)c2cc(OCCCO)ccc2N1C(=O)c1ccc2ccccc2c1` (stereo not given in full), the composite z-score in assay [1] was -0.16; in assay [2], -0.267; in assay [3] it was -0.0993; in [4] it was 0.277; in assay [5], -0.0361; in [6], -0.223. Moreover, the composite z-score in assay [7] was 0.272; in assay [9], 0.296; in [10] it was -0.128; in assay [11], -0.305; in assay [15], 0.583; in assay [17], 0.0826. Also, the composite z-score in [18] is 0.413; in assay [19] it was 0.222; in assay [20], -0.139. For the same molecule, the z-score in assay [8] was -4.21 (inactive); in [12], 0.0315 (inactive); in assay [13], -0.943 (inactive); in [14], -0.0147 (inactive); in assay [16] it was -0.234 (inactive).
Regarding `C=C(COC)/C(=C/C[C@H](OC(=O)c1ccncc1)c1ccc(OCCO)cc1)c1cc(C(=O)OC)ccc1OC`, the composite z-score in assay [1] is -0.139; in assay [2], -0.0024; in assay [3] it was 0.0436; in [4], 1.08; in [5], 0.0841; in [6], 0.358. In addition, the composite z-score in assay [7] was 1.03; in assay [9] it was 1.42; in assay [10] it was 0.113; in assay [11] it was 1.41; in assay [15] it was 2.28; in assay [17], -0.0337. Also, the composite z-score in assay [18] was 1.01; in assay [19], 1.1; in [20], -0.0828. Besides, the z-score in assay [8] was -0.992 (inactive); in assay [12], -0.823 (inactive); in [13], -1.2 (inactive); in assay [14] it was -0.649 (inactive); in [16] it was 1.59 (inactive).
Turning to `COCCOC(=O)N1C(=O)[C@@]2(c3cc(C#CCNC(N)=O)ccc31)[C@H](C(=O)NC[C@H](O)c1ccccc1)[C@H]1C(=O)O[C@H](c3ccccc3)[C@H](c3ccccc3)N1[C@@H]2c1ccc(OCCO)cc1`, the composite z-score amounted to 0.102 in assay [1]; 0.249 in [2]; 0.0198 in assay [3]; 0.656 in assay [4]; 0.431 in [5]; 0.634 in assay [6]. The composite z-score in assay [7] is 0.877; in assay [9], 0.538; in assay [10] it was -0.0994; in assay [11], 1.55; in assay [15], 2.5; in assay [17] it was -0.0083. The composite z-score is 0.683 in assay [18], 1.16 in assay [19] and -0.0828 in assay [20]. The z-score is 0.769 (inactive) in assay [8]; 2.39 (inactive) in assay [12]; 1.54 (inactive) in assay [13]; 4.57 (inactive) in assay [14]; 0.383 (inactive) in [16].
For `Cc1ccc(F)cc1S(=O)(=O)N[C@@H]1CCN(Cc2ccc3c(c2)OCO3)C1`, the composite z-score in [1] was -0.125; in assay [2], 0.267; in assay [3] it was -0.135; in assay [4] it was -0.0066; in [5] it was -0.898; in assay [6], -0.474. Besides, the composite z-score in assay [7] was -0.276; in assay [9], -0.264; in [10], -0.0994; in assay [11], -0.5; in [15], -0.539; in [17] it was -0.148. In addition, the composite z-score in assay [18] is 0.171; in assay [19], -0.307; in [20], -0.226. For the same molecule, the z-score in [8] is -4.06 (inactive); in assay [12] it was 0.158 (inactive); in assay [13] it was -2.41 (inactive); in assay [14] it was 1.23 (inactive); in assay [16], -1.4 (inactive).
Take `CCOC(=O)C1=CC[C@@H](c2ccccc2Cl)N(S(=O)(=O)c2ccc(C)cc2)[C@H]1c1cccc(OC)c1`: the composite z-score is -0.329 in assay [1]; 0.0632 in [2]; -0.0276 in assay [3]; 0.317 in assay [4]; 0.408 in [5]; 0.0948 in [6]. In addition, the composite z-score is 0.971 in [7]; 0.289 in assay [9]; 0.0139 in [10]; 0.336 in assay [11]; 1.84 in [15]; -0.186 in assay [17]. Moreover, the composite z-score in assay [18] was -0.0339; in assay [19], 0.506; in assay [20], -0.125. Further, the z-score in assay [8] is -0.38 (inactive); in assay [12], 0.318 (inactive); in assay [13] it was 0.957 (inactive); in assay [14] it was 2.88 (inactive); in assay [16] it was -1.08 (inactive).
